Screening data deposited in PubChem BioAssay by several laboratories.
Shown are actives, neighbours in structure and some others; about 7.6% of the full set was active somewhere.
PLAP act = activators of human placental alkaline phosphatase; P05187; activation fold at 20 µM; actives 1.2% (n = 96,000); purified PLAP enzyme, luminescent substrate read-out; hits give high values; AID 696; in the data active means activation fold above about 2
Target sequence (P05187 whole entry, looked up): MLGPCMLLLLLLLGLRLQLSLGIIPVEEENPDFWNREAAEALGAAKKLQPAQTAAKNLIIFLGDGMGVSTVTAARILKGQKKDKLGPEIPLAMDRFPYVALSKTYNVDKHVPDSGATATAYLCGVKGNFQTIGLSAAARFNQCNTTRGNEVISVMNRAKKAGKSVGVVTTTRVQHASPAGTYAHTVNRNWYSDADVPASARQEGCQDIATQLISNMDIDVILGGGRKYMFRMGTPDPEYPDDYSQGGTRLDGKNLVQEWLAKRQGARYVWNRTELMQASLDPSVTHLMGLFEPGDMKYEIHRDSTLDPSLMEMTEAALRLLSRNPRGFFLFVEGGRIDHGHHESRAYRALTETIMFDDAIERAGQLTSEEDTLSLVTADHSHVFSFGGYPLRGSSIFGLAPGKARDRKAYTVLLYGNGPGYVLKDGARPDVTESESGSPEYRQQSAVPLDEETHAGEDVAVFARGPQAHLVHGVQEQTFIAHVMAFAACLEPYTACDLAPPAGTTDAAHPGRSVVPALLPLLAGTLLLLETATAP
Cav32 inh = inhibitors of human Cav3.2 T-type calcium channel. O95180. Cav3.2-expressing cells, Fluo-4 calcium fluorescence FDSS; hits give low values. B-score at 10 µM. actives 4% (n = 100,000). AID 449739;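 active means single-dose well whose peak fluorescence ratio is a statistical outlier from its plate by either plate-standardised score or position-corrected B-score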
M1 ag = activates the M1 muscarinic receptor. B-score at 10 µM. actives 3% (n = 64,000). CHO-M1 cells, Fluo-4 calcium fluorescence, agonist mode; hits give high values;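 active means fluorescence rise, raw or as B-score row- and column-corrected plate score, outside the 99.7% band of its plate's samples, either direction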
M1 antag = blocks the rat M1 muscarinic receptor response to acetylcholine | CHO-M1 cells, Fluo-4 calcium, ACh EC80 antagonist mode; hits give low values | B-score at 10 µM | actives 3.4% (n = 64,000) | P08482 | AID 628;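 active means calcium fluorescence response, raw or row-and-column corrected B-score, differing from the plate sample mean either way at a set confidence level, mostly lower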
M1 antag conf = M1 muscarinic receptor (rat) antagonism, confirmed; CHO-M1 cells, Fluo-4 calcium, ACh EC80 antagonism; hits give low values; shares compounds with M1 antag; calcium response (max-min fluorescence) at 10 µM; actives 43% (n = 1,700);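 active means calcium response below the same-plate mean of wells given acetylcholine alone at its 80%-effect dose, minus 3 SD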;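 further: raw fluorescence intensity difference in arbitrary instrument units and not normalized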
mGluR4 antag = mGluR4 (human) activity, M1 antagonist secondary assay | shares compounds with M1 antag | CHO-mGluR4 calcium flux, Fluo-4 fluorescence, glutamate EC80; hits give low values | fluorescence response (max-min) at 10 µM | actives 0.9% (n = 1,700) | AID 678;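 active means fluorescence response below the plate's average for near-maximal glutamate wells, less 3 SD of those wells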;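 further: raw unnormalized fluorescence span taken in the window right after glutamate addition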
The depositor's hits bear a star; . = no result given.

SMILES	PLAP act	Cav32 inh	M1 ag	M1 antag	M1 antag conf	mGluR4 antag
CCOC(=O)CCc1nc2ccccc2[nH]1	0.7	0.59	-1.2	-0.19	.	.
O=C(CCC(=O)OCCCC(F)(F)C(F)(F)F)NC1CCCCC1	0.9	0.21	0.59	-8.2*	636	233
Cn1cccc1Cc1nnc(SCC(=O)NCc2ccccc2)n1-c1ccc(F)cc1	1.4	-0.94	0.77	0.29	.	.
COc1ccc(NC(=O)C2=C(C)C(=O)OC23CCC(C)CC3)cc1Cl (stereo not drawn)	1.1	-1.5	.	.	.	.
CCOC(=O)N1CCN(C(=O)C2CCN(Cc3nc(-c4ccccc4C)oc3C)CC2)CC1	1.8	.	-0.72	-3*	538	224
COc1ccc(S(=O)(=O)Nc2cc(C)nn2-c2ccccc2)cc1	1	-0.49	.	.	.	.
COc1ccc2nc(SCC(=O)Nc3ccc(S(=O)(=O)Nc4nccc(C)n4)cc3)[nH]c2c1	1.1	1.2	.	.	.	.
Cc1ccc2nc(NC3=NCN(CCN4CCOCC4)CN3)nc(C)c2c1	.	.	0.77	-2.6*	317*	233
Cc1ccc2cc3c(nc2c1)N(Cc1ccco1)CC3	1	-0.59	-0.67	-1.3*	319*	194
Nc1nc(N2CCCCC2)nc2ccccc12	0.7	.	-0.069	-5.9*	286*	268
Cc1cc(C(C)(C)C)cc(C)c1CC1=NCCN1	.	1.2	-0.012	-8.4*	412*	244
O=C(NCC12CC3CC(CC(C3)C1)C2)c1cc2n(n1)C(C(F)(F)F)CC(c1ccco1)N2 (stereo not drawn)	1	-2.3	0.031	-0.17	.	.
CCOC(=O)N1CCN(C(=O)c2ccc3c(=O)n(CCc4ccccc4)c(=O)[nH]c3c2)CC1	1.2	1	-0.98	-5.1*	296*	246
O=C(CN1CCN(Cc2ccc3c(c2)OCO3)CC1)N1CCc2[nH]c3ccc(F)cc3c2C1	1.6	-0.0036	-0.93	-3.8*	477	210
Cc1ccc(Cn2ncc3c(N4CCOCC4)ncnc32)cc1	0.9	0.81	0.63	-0.12	.	.
O=C1C(=O)N(CCCn2ccnc2)C(c2cccnc2)/C1=C(/O)c1ccc(Br)cc1 (stereo not drawn)	.	.	-0.1	0.072	.	.
Cc1ccccc1C(=O)c1ccc2c(c1)n(C)c(=O)n2C	1.7	0.86	0.0021	0.39	.	.
COc1ccc(OC)c(S(=O)(=O)Nc2ccc3oc4c(c3c2)C(=O)CCC4)c1	1.3	0.23	-0.7	-1.3*	687	178
CC(=O)CC1OC(=O)C(Br)=C1NCc1ccccc1 (stereo not drawn)	1	0.56	-0.78	-2.3*	669	225
O=C(CN1C2=NCCN2c2ccccc21)C12CC3CC(CC(C3)C1)C2	1.6	-3.2	-0.29	-9.3*	337*	153
CC1CCC(C(C)C)C(OC(=O)CSc2n[nH]c(=O)[nH]c2=O)C1 (stereo not drawn)	1.1	-1.3	0.21	0.43	.	.
COc1cccc(OCCCCN2CCCCC2)c1	0.9	1.4	0.11	-1.2*	280*	203
O=C(Oc1c(Cl)cc(Cl)c2cccnc12)c1cccs1	.	-0.32	.	.	.	.
CC1CCCN(C(=O)COC(=O)c2n[nH]c3ccccc23)C1 (stereo not drawn)	2*	-0.093	0.16	-9.6*	670	241
CCc1nc(C)cn1S(=O)(=O)c1cc(Cl)c(OC)cc1Cl	1.1	-2.5	.	.	.	.
SMILES	PLAP act	Cav32 inh	M1 ag	M1 antag	M1 antag conf	mGluR4 antag
Cc1cc(C)nc(NS(=O)(=O)c2ccc(NC(=O)c3ccc4c(c3)OCO4)cc2)n1	1.2	0.045	0.55	0.73	.	.
CCCn1c(SCC(=O)Nc2ccccc2C(=O)OC)nc2c1c(=O)n(C)c(=O)n2C	0.9	-1.5	-0.056	-0.79	.	.
CN(C)S(=O)(=O)N(Cc1ccc(Br)cc1)c1ccccc1	1.1	-2.9	0	-2.2*	506	240
O=C1c2ccccc2C(=O)N1CCN1CCCCC1	1.1	.	0.21	0.33	.	.
COc1cc(C(=O)Oc2ccccc2N)cc(OC)c1OC	1.7	1.2	1.9	-0.36	.	.
CCN1CCN(CCCNC(=O)c2cc3cc4ccc(OC)cc4nc3o2)CC1	1.5	0.99	-0.068	-3.9*	563	251
C#CCOCCOCCOCCNc1nc(N2CCN(C(=O)C([C@@H](C)CC)n3cc(C(N)CO)nn3)CC2)nc(N2CCN(C(=O)[C@H](CCC(=O)O)n3cc(C(N)[C@H](C)CC)nn3)CC2)n1 (stereo partly drawn)	.	0.012	.	.	.	.
c1ccc(-c2nnc(N3CCN(c4ccccn4)CC3)c3ccccc23)cc1	0.8	-5.6*	1.4	-4.8*	358*	171*
Cc1cc(C(=O)CSc2nnc(NCc3ccccc3)s2)c(C)n1C	1	-0.78	-0.38	-3.5*	488	249
CN(C)CCCN1c2ccccc2CCc2ccccc21	.	-1.1	.	.	.	257
O=C(CSc1nc2ccccc2c(=O)n1NC(=O)Cc1ccccc1)NCc1ccccc1Cl	1	-3.2	.	.	.	.
CCn1c(Cc2ccccc2)nnc1SCC(=O)Nc1ccc(S(N)(=O)=O)cc1	1.2	0.13	0.62	-1.6	.	.
CN1C=CC=C/C1=C1\SC(=S)N(C2CCCCC2)C1=O	0.8	0.43	-0.036	-6.1*	488*	261
NC(=O)C1=C[C@H](c2csc3ccccc23)C[C@H](OCCCCO)O1	.	0.35	.	.	.	.
COc1ccc2[nH]c3c(c2c1)CN(C)CC3	1.1	1.1	0.76	-1.9*	448	193
CC1CCN(C(=O)C2(NC(=O)Nc3cccc(F)c3)CCCCC2)CC1	.	-0.49	.	.	.	.
C=CCNCCCCOc1ccc(C)cc1[N+](=O)[O-]	0.9	-0.38	.	.	.	.
O=C(NC1CCCCC1)c1noc2c1CCCCC2	1.1	-0.06	0.22	-1.9*	598	266
NCCCCCc1nnc(SCc2cccc(Cl)c2)o1	0.8	-0.86	-0.35	-5.2*	415*	282
O=C(Nc1ccc2c(c1)OCO2)c1ccc(COc2ccc3c(c2)CCC3)o1	0.8	-1.9	-0.66	-1.9*	647	232
CCOC(=O)CSc1nnc(CNC(=O)c2ccc(OC)cc2)n1C1CCCCC1	1.3	1.8	0.37	-0.047	.	.
COc1ccc(N2C(=O)CSC23C(=O)N2c4c(cccc43)C(C)=CC2(C)C)cc1 (stereo not drawn)	1.7	-2	.	.	.	.
O=S(=O)(Nc1nc2ccccc2[nH]1)c1ccccc1	1	0.0097	0.01	-5.1*	394*	246
Cc1ccc(-n2c(CSc3nc(C)cc(C)n3)nnc2SCC(=O)Nc2nccs2)cc1	.	.	0.89	1.6	.	.
c1cncc(-c2nc(NCc3ccco3)c3ccccc3n2)c1	0.8	0.83	1.4	-2.7*	498*	228
O=C(CN1CCN(Cc2ccc3c(c2)OCO3)CC1)N1CCc2[nH]c3ccccc3c2C1	1.5	0.014	-0.78	-1.7	.	.
O=C1CC(c2ccco2)Cc2nc(N3CCN(Cc4ccc5c(c4)OCO5)CC3)ncc21 (stereo not drawn)	1.8	-2.7	0.0094	-1.9*	509*	267
Nc1nc(CN2CCN(c3ccccc3)CC2)nc(N2CCCc3ccccc32)n1	1.6	-3	-0.12	-3.1*	659	252
Cc1cccc(C(=O)NC(=S)N2CCN(C)CC2)c1	0.9	1	.	.	.	.
COc1cc(-c2nnc(Sc3ccc(C(F)(F)F)cc3[N+](=O)[O-])o2)cc(OC)c1OC	0.9	0.45	.	.	.	.
